Measurements published in PubChem BioAssay (EPA / NIEHS).
Activity calls are given as the source filed them. The calls were made as follows: active = hit-call score of the fitted dose curve at least 0.9, where 1 is the maximum; inactive = score below 0.9.

Test: CEETOX_H295R_ESTRADIOL: CeeTox H295R High-throughput Steroidogenesis Assay for Estradiol (AID 2283440);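 also: estradiol secreted into medium quantified by LC-MS/MS after dansyl derivatisation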
Details: actives raise or lower the signal
How it was run: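 Estradiol in spent medium measured by LC-MS/MS after dansyl chloride derivatisation. Forskolin-primed (10 uM, 48 h) human adrenal H295R cells received test chemical 48 h at 0.1% DMSO; concentrations lowered until MTT viability >/=70%.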

Row | Structure (SMILES) | outcome | AC50
1 | O=c1[nH]cccc1O | inactive | –
2 | Oc1ccc2c(c1)CCC2 | – | 39.1 µM (active)
3 | CC1CCCCC1 | inactive | –
4 | CCCCC(CC)COC(=O)c1ccc(N(C)C)cc1 (stereo not drawn) | inactive | –
5 | CCOCOCC | inactive | –
6 | CN1CN(C)CN(C)C1 | inactive | –
7 | Cc1cccc(C)n1 | inactive | –
8 | O=C1c2ccccc2C(=O)c2c(Cl)cccc21 | inactive | –
